# Screens from PubChem.
# AMA1-RON2 inh = disrupts binding of P. falciparum AMA1 to RON2 | Potency, µM (series often up to 58.2 µM), hits mostly inhibitors | AlphaScreen AMA1-biotinylated RON2 peptide binding | actives 0.2% (n = 360,000); also: nearly all actives have a fitted effect of over 45% in size
#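 AMA1 (3D7) with his tag at 25 nM final met compounds first, then biotinylated RON2 peptide at 25 nM; detection used donor plus acceptor beads, 10 µg/mL apiece, read by AlphaScreen after 30 min at room temperature.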
# Pf growth 96h = P. falciparum growth inhibition at 96 hours. P. falciparum luciferase reporter growth, 96 h. Potency, µM (series often up to 28.7 µM), actives largely listed as inhibitors. actives 6.9% (n = 320,000)
#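 Two-generation exposure (96 h) targets delayed-death phenotype. Reporter parasites carrying integrated firefly luciferase, in red cells at 2% hematocrit and 0.05% parasitemia final, kept at 37 C, 5% CO2; luminescence loss indicates inhibition.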
# Sm TGR block = blocks Schistosoma mansoni thioredoxin glutathione reductase | Potency, µM (titrated, usually from 114 µM), usual class: inhibitors | Q962Y6 | AID 485364 | purified TGR, DTNB reduction, TNB absorbance 405 nm | actives 3% (n = 360,000); also: nearly all actives have a fitted effect of over 60% in size
#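 Kinetic colorimetric format: TGR-catalysed, NADPH-driven DTNB reduction monitored via TNB absorbance. Enzyme dispensed at 20 nM; compound exposure 15 min at room temperature before reaction start.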
# NS1 function inh = inhibitors of influenza NS1 protein function | AID 2326 | actives 0.4% (n = 270,000) | Potency, µM (titrated, usually from 46.1 µM); calls by dose curve; also: actives are rising curves; nearly all actives have a fitted effect of over 50% in size
#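 S. cerevisiae expressing influenza A NS1, grown in glucose, washed, then diluted 1:100 into pH 6.0 -URA galactose medium with 23 nl compound. Growth recovery read as OD600; NS1-free strain serves as control.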
# Pf growth 48h = P. falciparum growth inhibition at 48 hours (one generation) | P. falciparum luciferase growth in erythrocytes, 48 h | Potency, µM (titrated, usually from 28.7 µM), usual class: inhibitors | actives 5.9% (n = 310,000) | AID 504832
#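 Firefly luciferase activity from engineered P. falciparum reports growth; inhibitors lower the luminescent signal. Cultures contained 2% hematocrit erythrocytes at 0.1% final parasitemia.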
# A number is an active result; n = inactive; u = inconclusive; x = no result given; [ ] = another dose, or the depositor's remark. Only some compounds are listed: those with a hit (about 11% of all), similar ones and a draw of the others. Unless noted, calls follow the shape of the dose curve; as a rule, active = well fitted curve in the direction sought with a large enough effect; inconclusive = small, poorly fitted or top-dose-only effect, or another doubt; inactive = no such curve, though single readings can be large; an effect the other way counts as inactive or inconclusive.
SMILES,AMA1-RON2 inh,Pf growth 96h,Sm TGR block,NS1 function inh,Pf growth 48h
CS(=O)(=O)N(CC(=O)N1CCc2ccccc2C1)Cc1ccc(F)cc1,n,n,n,n,n
COc1cccc(C(=O)c2cn(CC(=O)Nc3cccc(C(F)(F)F)c3)c3nc(C)ccc3c2=O)c1,x,x,n,x,x
COc1cccc(Cc2nc3ccccc3nc2SCC(=O)Nc2cccc(C)c2)c1,x,x,n,x,x
CN1CCN(C2=Cc3ccccc3Sc3cc(F)c(F)cc32)CC1,u,u,n,n,6.6µM
O=C(O)CCC(=O)Nc1ccc(C(=O)OC2CCCCC2)cc1,n,n,u,n,x
Nc1ncnc2nc(N3CCN(CCO)CC3)[nH]c12,x,x,x,n,x
O=C(NC1CCCC1)C1CCN(S(=O)(=O)c2ccccc2)CC1,n,n,n,n,u
CCC(C)N1CCC2(CC1)N=c1c(c3c4c5c(C)c(O)c3c(O)c1=NC(=O)C(C)=CC=C[C@H](C)[C@H](O)[C@@H](C)[C@@H](O)[C@@H](C)[C@H](OC(C)=O)[C@H](C)[C@@H](OC)C=CO[C@@](C)(O5)C4=O)N2 (stereo partly specified),n,u,n,x,9.3µM
Cn1c(=O)c2c(ncn2Cc2nnc(N)s2)n(C)c1=O,n,n,n,n,n
COc1ccccc1CCNC(=O)C(=O)Nc1cc2c3c(c1)CC(=O)N3CCC2,n,1µM,n,x,1.2µM
CCOC(=O)[C@H]1[C@H]2COc3ccc(OC)cc3[C@@H]2N2C(=O)CN(Cc3ccco3)C(=O)[C@@]12C,n,u,u,x,u
O=C(Nc1cccc2ccccc12)NC1Cc2ccccc2C1,n,u,n,n,n
Cc1nc2ccc(Cl)cc2c(=O)n1-c1ccc([N+](=O)[O-])cc1,n,n,n,n,n
CCOC(=O)c1cc(OC(=O)c2ccccc2F)n(-c2ccccc2)n1,x,x,n,x,x
Cc1ccc2c(CN3CCN(Cc4ccccc4)CC3)cc(=O)oc2c1C,u,u,n,n,n
CCc1ccc(C(=O)c2cn(CC(=O)Nc3ccc4c(c3)OCCO4)c3ccc(CC)cc3c2=O)cc1,x,x,n,x,x
O=C(c1ccccc1)c1ccc2nc(N3CCN(C(=O)c4ccco4)CC3)c3nncn3c2c1,n,3.3µM,45µM,n,x
CCOC(=O)C1=C(C)N=C2SC(C)C(=O)N2C1/C=C/c1ccccc1OC (stereo unspecified),n,x,n,n,12µM
COc1ccc(NC(=O)CCCn2c(=O)[nH]c3ccccc3c2=O)cc1,n,n,n,n,2.3µM
COc1ccc([C@H]2CC(=O)C=C(C#CC(C)(C)C)C2)cc1,n,u,n,x,u
NC(=O)CCCn1c(C(=O)c2ccc(Cl)cc2)c2ccc([N+](=O)[O-])cc2[n+]1[O-],n,u,u,x,u
CCN(CC)C(=O)[C@H]1CC(CC(=O)NC(C)(C)C)C(=O)N2CCc3c([nH]c4ccc(OC)cc34)[C@]12C (stereo partly specified),n,x,x,x,x
CCOC(=O)CC(NC(=O)c1ccco1)c1ccc(C)cc1 (stereo unspecified),n,6.6µM,n,n,n
COC(=O)c1c(N2C(=O)CC(Sc3ccccc3C(=O)O)C2=O)sc2c1CCCC2 (stereo unspecified),n,u,2.51µM,x,n
COc1ccc(CCNCc2cc3ccc(C)cc3[nH]c2=O)cc1OC,n,13µM,n,n,n
SMILES,AMA1-RON2 inh,Pf growth 96h,Sm TGR block,NS1 function inh,Pf growth 48h
Cc1cc(C)c(C)c(OCCN2CC(C)OC(C)C2)c1 (stereo unspecified),28µM,n,n,n,n
CCc1sc(C(=O)N(CCCOC)c2c(N)n(CC(C)C)c(=O)[nH]c2=O)cc1C,n,n,n,x,n
COc1cc(CNCCCN2CCOCC2)ccc1OCC(=O)Nc1cccc(C(F)(F)F)c1,n,u,n,n,1.85µM
COc1ccc(-c2cc(C(=O)Nc3c(C)nn(Cc4ccccc4C)c3C)no2)cc1,x,x,n,x,x
COc1cnc(-c2ccccn2)nc1Oc1cccc(C(F)(F)F)c1,x,1.7µM,n,n,2.3µM
CCCCn1c(=O)[nH]c(=O)c2c1nc(-c1ccc(-c3ccccc3Br)o1)n2CC,n,u,13µM,n,n
COc1ccc(CCc2nnc(CCC(=O)N(C)Cc3ccnc4ccccc34)o2)cc1,n,u,n,n,n
COc1cc(-c2cc(-c3ccc(O)cc3)nc(N)c2C#N)ccc1O,n,5.9µM,n,u,u
Cc1cc2ncn(C(=O)N3CCCCC3)c2cc1C,u,13µM,n,n,n
C=CCOc1c(OC)cc(Cl)cc1C1NC(=O)NC(C)=C1C(C)=O (stereo unspecified),n,3.3µM,n,n,n
Cc1cc(/C=C2\NC(=O)NC2=O)c(C)n1-c1cccnc1,n,n,n,n,n
CCc1ccc(Nc2cc(C)nc3ncnn23)cc1,n,n,n,n,3.29µM
CCOC(=O)Oc1ccc(/C=C2\N=C(C)OC2=O)cc1,n,n,12.6µM,n,n
COc1ccc(C(=O)c2[nH]c(N)c(C(=O)NCCc3c[nH]c4ccccc34)c2-c2ccc(OC)c(OC)c2)cc1,n,x,x,x,x
O=C(c1ccncc1)c1nccn1-c1ccccn1,n,13µM,n,n,n
O=Cc1cc(-c2ccccc2)[nH]c1-c1ccccc1,n,n,n,n,n
O=C1CC(c2ccc(OCCCCCOc3ccc(C4CC(=O)NC4=O)cc3)cc2)C(=O)N1 (stereo unspecified),n,u,n,n,u
Cc1cnc(CN(C)Cc2nc(Cc3cccc(C(F)(F)F)c3)no2)[nH]1,n,n,n,n,u
CCCOc1ccc(Cl)cc1/C=C1/C(=O)ON=C1C,n,n,14µM,n,n
Cc1ccc(-c2nc3sc(CCNC(=O)c4ccc(Br)o4)c(C)n3n2)cc1,x,x,n,x,x
O=C1c2ccccc2S(=O)(=O)N1CC(O)COc1ccc(Cl)cc1 (stereo unspecified),n,6.57µM,n,n,n
C=CCOC(=O)C1=C(C)OC(N)=C(C#N)C1c1ccc(OC)c(CSc2ccccn2)c1 (stereo unspecified),n,n,n,n,n
Cc1ccc(N=c2ssnc2Cl)cc1,n,n,u,n,n
C/C=C/Cn1c(SCCCc2ccccc2)nc2c1c(=O)[nH]c(=O)n2C,n,0.93µM,n,n,u
Cc1cccc(C)c1C(O)c1ncc(-c2ccccc2C(F)(F)F)[nH]1 (stereo unspecified),n,x,x,x,x
O=C(c1coc(=O)c(Br)c1)N1CCCc2ccccc21,u,u,22µM,n,n
O=C(CSc1ccc(-c2ccco2)nn1)NCc1ccc(F)cc1,n,n,35µM,n,n
COCCn1c(-c2ccc(-c3ccc([N+](=O)[O-])cc3Br)o2)nc2c1c(=O)[nH]c(=O)n2CC(C)C,n,n,45µM,x,n
Cc1cc(C)cc(NS(=O)(=O)c2ccc3[nH]cc(C(=O)NCc4ccccc4Cl)c(=O)c3c2)c1,x,x,n,x,x
CCOc1cccc(OCCCn2c(-c3ccc(Br)cc3)nc3ccccc3c2=O)c1,x,x,n,x,x
